# PubChem BioAssay AID1362 (SRMLSC, 2008)
# Out of some 190,000 compounds screened, about 4,000 (2.1%) were called active. Cut-off read from the data, not from the text of the source: active = inhibition above about 58%; inactive = the rest, inconclusive results apart; tested in S. cerevisiae. The list comes from a sample in which actives are over-represented; it also holds similar structures and randomly drawn compounds.
# Assay: growth inhibition of WT strain, primary screen, mitochondrial fusion inhibitor project, WT and mutant strains, chemical genetic (AID 1362)
# Settings: mitochondrial fusion phenotypic screen, at 10 µM
# [1] = WT strain, growth inhibition, stronger effect = higher value
Compound,inhibition [1],inhibition (mutant strain inhibition)
CC(=O)Nc1ccc(-c2csc(NC=C3C(=O)OC(C)(C)OC3=O)n2)cc1,-0.59% (inactive),17.6%
COc1ccccc1CCNC(=O)CSc1nnc2ccc(-c3cccnc3)nn12,-7.72% (inactive),2.87%
COc1cccc(NC(=S)N(Cc2ccc(C)cc2)Cc2ccccn2)c1,4.22% (inactive),20.6%
O=C(c1ccco1)N1CCN(C(=O)C2c3ccccc3Oc3ccccc32)CC1,71.1% (active),6.75%
O=C(CSc1nnc(-c2cccs2)n1-c1ccccc1)N1CCN(C(=O)c2ccco2)CC1,-17.6% (inactive),-21.2%
O=[N+]([O-])c1ccc2c(c1)C(N1CCOCC1)/C(=C/C1(O)CCCCC1)O2 (stereo not drawn),-4.01% (inactive),0.41%
CC1(C)C=C2[C@H]3CC[C@@H]4[C@@]5(C)CCC(=O)C(C)(C)[C@@H]5CC[C@@]4(C)[C@]3(C)CC[C@@]2(C(=O)O)CC1,59.1% (active),-18.6%
CC1(c2cccc([N+](=O)[O-])c2)CC(C)(C)N(C(=O)c2ccccc2)c2ccccc21 (stereo not drawn),75.8% (active),33.1%
O=C(Nc1ncccn1)c1cccs1,71.2% (active),28.9%
CCc1cc(CNC(=O)CC2C(=O)NCCN2CC2CCCCC2)on1 (stereo not drawn),8.17% (inactive),-2.22%
O=c1c2ccccc2[nH]c(=S)n1CCN1CCC(=C(c2ccc(F)cc2)c2ccc(F)cc2)CC1,77.9% (active),62.2%
CC(=O)c1ccc(N2CCN(CC(=O)Nc3ccccc3N3CCOCC3)CC2)cc1,-16% (inactive),4.64%
O=C(CSc1nnc(Nc2ccccc2)s1)Nc1cccnc1Cl,-3.41% (inactive),-15.4%
CSCc1cc(N(C)C)nc(SCc2ccc(Cl)cc2Cl)n1,59.7% (active),52.5%
COc1cc(/C=C/C(=O)OCC(=O)Nc2cccc(Oc3ccccc3)c2)ccc1O,68.3% (active),29%
Cc1ccc(NC(=O)N2CCC(c3nc4c(nnn4Cc4c(F)cccc4Cl)c(=O)[nH]3)CC2)cc1,-0.04% (inactive),3.09%
CN1CCN(CCNC(=O)Nc2ccc([N+](=O)[O-])cc2)CC1,22.2% (inactive),0.87%
O=C(O)c1ccc(N/N=C/c2cn(-c3ccccc3)nc2-c2cccs2)cc1,25% (inactive),5.64%
COc1ccc(S(=O)(=O)N(C)CC(=O)N2CCCC2)cc1Cl,-0.67% (inactive),5.49%
COCCNC(=O)c1ccc(-n2c(SCc3cccnc3)nc3ccccc3c2=O)cc1,-8.55% (inactive),-7.82%
Cc1nn(-c2ccccn2)c2c1C(c1ccncc1)C1=C(CC(C)(C)CC1=O)N2 (stereo not drawn),-4.23% (inactive),-14.9%

Compound,inhibition [1],inhibition (mutant strain inhibition)
CCC(=O)N(Cc1cc2ccccc2[nH]c1=O)c1ccc(OC)cc1,-16% (inactive),1.27%
Cc1ccccc1NC(=O)NNC(=O)OC(C)(C)C,-2.03% (inactive),-7.53%
Cc1ccc(S(=O)(=O)/N=C(/Nc2ccc3[nH]c(=O)[nH]c3c2)c2ccccc2)cc1,-20.3% (inactive),0.61%
CCOC(=O)c1c(C2CC2)csc1NC(=O)CSCc1c(C)noc1C,-0.08% (inactive),6.46%
COc1ccc(NC(=O)COC(=O)CNC(=O)C2CCCCC2)cc1,-11.9% (inactive),12.1%
O=C(COc1ccc(-c2ccccc2)cc1)NN=C1CCCC1,2.21% (inactive),-3.38%
COC(=O)C1=C(Nc2ccc(C)cc2)C=C(C)C(C(=O)OC)C1c1ccc(F)cc1 (stereo not drawn),72.8% (active),-7.13%
COc1ccc(CN2CN(C3CCCC3)CSC2=S)cc1,-12.1% (inactive),-26.6%
O=C(NCc1ccc(Cl)cc1)NCc1ccc(Cl)cc1,4.16% (inactive),4.87%
COc1c(F)c(F)c(C(=O)O)c(Nc2ccccc2C)c1F,74.2% (active),15.4%
COc1cc(NC(=S)NCCSc2ccc(C)cc2)cc(OC)c1,71.4% (active),51.4%
Nc1cc(C(F)(F)F)ccc1N1CCOCC1,-6.55% (inactive),-2.84%
COc1ccc(CNC(=O)CN2CCC(n3nnc4cc(F)ccc43)CC2)cc1,3.98% (inactive),-18.3%
CCOC(=O)C1CCN(c2ncnc3c2c(-c2ccccc2)cn3-c2ccc(C)cc2)CC1,14.7% (inactive),15.5%
O=S1(=O)CC/C(=N\Nc2ccc(F)cc2)c2ccsc21,26.2% (inactive),34.7%
CCOC(=O)Cc1csc(NC(=O)CSc2nc(C)cc(=O)[nH]2)n1,15.9% (inactive),18.4%
O=C(Cc1ccccc1)NNC(=O)C1CCN(c2ncccn2)CC1,-17.4% (inactive),-9.74%
Cc1ccc(Nc2c(F)c(F)c(F)c(F)c2C(=O)O)c(C)c1,-0.48% (inactive),-18%
CC(C)(CNC(=O)c1cc(=O)[nH]c2ccccc12)N1CCOCC1,-13.2% (inactive),-2.01%
CN1CCNC(=O)C1CC(=O)NCCC1=CCCCC1 (stereo not drawn),13.1% (inactive),9.2%
COCCNC(=S)N(Cc1cccnc1)Cc1ccc(OC)c(OC)c1,0.04% (inactive),0%

Compound,inhibition [1],inhibition (mutant strain inhibition)
O=C(Nc1ccccc1Cl)c1ccc2nsnc2c1,-2.83% (inactive),-10.8%
CC(Oc1ccc2ccccc2c1)C(=O)NNC(=S)NC(=O)c1ccco1 (stereo not drawn),86.5% (active),80.5%
COc1ccc(NC(=O)CCNS(=O)(=O)c2ccc3c(c2)c(=O)n(C)c(=O)n3C)cc1OC,-9.99% (inactive),2.95%
Cc1cc(/C=N/NC(=O)c2cccnc2)c(C)n1CC(C)C,-2.78% (inactive),-1.44%
CCC(=O)Nc1ccc2nc(C)n(Cc3ccccc3Cl)c(=O)c2c1,62.4% (active),62.2%
COC(=O)c1ccc(NC(=O)c2ccccc2NS(=O)(=O)c2ccccc2)cc1,6.94% (inactive),15.7%
O=C(N/N=C/C=C/c1ccccc1)C1CC1(c1ccccc1)c1ccccc1 (stereo not drawn),17.1% (inactive),-3.76%
CC(C)(C)NC(=O)C(=O)NN=C1CCCCCCC1,-0.12% (inactive),9.74%
Cc1ccnc(N2CCC(C(=O)NC3CCCCCC3)CC2)n1,-13.5% (inactive),-18.9%
CC1CCN(C(=O)c2ccc(CSc3ccc(Cl)cc3)cc2)CC1,75.2% (active),26.4%
c1ccc(-c2cn3c(n2)CCc2ccc4cccnc4c2-3)cc1,67.5% (active),4.75%
Cc1ccc2c(c1)C1CN(C)CCC1N2S(=O)(=O)c1ccc(Oc2ccc([N+](=O)[O-])cc2)cc1 (stereo not drawn),78.9% (active),62.2%
CCCNC(=O)c1ccccc1NC(=O)CSCc1ccc(OC)cc1,72.9% (active),19.6%
COC(=O)c1c(C)[nH]c(C)c1-c1ccc([N+](=O)[O-])cc1,53% (inactive),55.8%
CCc1ccccc1NC(=S)N(CCN1CCCCCC1)Cc1ccco1,-9.37% (inactive),22.4%
COc1ccc(C2CC(c3cccs3)=NN2C(=O)CSc2nnc(N)s2)cc1OC (stereo not drawn),-8.12% (inactive),-5.34%
CCn1c(SCc2ccc(C)cc2)nnc1-c1nn(-c2ccccc2)ccc1=O,4.19% (inactive),-13.4%
O=[N+]([O-])c1ccccc1N/N=C1\CCc2ccccc21,-0.84% (inactive),3.81%
CCOC(=O)N1CCN(S(=O)(=O)c2cc(Br)cc3c2N(C(=O)C2CC2)CC3)CC1,-4.28% (inactive),4.16%
Cc1occc1C(=O)N1CCCc2ccccc21,-3.43% (inactive),-8.66%
O=c1cc(CSc2ccc(Cl)cc2)nc(N2CCOCC2)[nH]1,10.4% (inactive),-7.43%

Compound,inhibition [1],inhibition (mutant strain inhibition)
O=C(Nc1ccc2ccccc2c1)/C(=C/c1cccc(Br)c1)NC(=O)c1ccco1,17.2% (inactive),10.9%
CNC(=S)N/N=C/c1cn(Cc2ccc(C)cc2)c2ccccc12,74.4% (active),61.2%
CCOCCCNC(=O)C(NC(=O)Cc1c[nH]c2ccccc12)c1ccc(OC)cc1 (stereo not drawn),-1.73% (inactive),8.23%
CN(C)CCOc1ccc(Cl)cc1C(C)(C)C,27.8% (inactive),4.52%
Cc1nc(SCC(=O)Nc2cc(C)on2)c2c3c(sc2n1)CCCC3,21.1% (inactive),31.1%
S=C(NN=C1CCN(Cc2ccccc2)CC1)NC1CCCCC1,38.9% (inactive),25%
Cc1onc(-c2ccccc2)c1C(=O)NNC(=S)NC(=O)c1ccc(F)cc1,14.1% (inactive),-24.2%
Cc1cc2c(cc1C)[n+](C)cn2CC(O)COCC1CC=CCC1 (stereo not drawn),0.89% (inactive),-7.37%
Cc1coc(C)c1C(=O)CC1(O)C(=O)N(C)c2ccc(Cl)cc21 (stereo not drawn),5.13% (inactive),0.33%
Oc1ccc(CNc2ccccc2O)cc1,62% (active),57.4%
COCCNC(=O)CCCn1c(=O)c2ccccc2n(Cc2cccc([N+](=O)[O-])c2)c1=O,5.52% (inactive),6.42%
COc1ccc(Nc2cc(C)nc(-n3nc(C)cc3C)n2)cc1,76.8% (active),68.7%
CN(C)S(=O)(=O)c1cccc(NC(=O)COC(=O)/C=C/c2cccs2)c1,0.4% (inactive),-0.76%
O=C(N/N=C/c1cc2c(cc1Br)OCO2)C1COc2ccccc2O1 (stereo not drawn),29.9% (inactive),30%
O=c1[nH]n(-c2cccc(Cl)c2)c2ncccc12,3.71% (inactive),33.7%
C=CCN(CC=C)C(=O)COC(=O)c1n[nH]c2ccccc12,3.05% (inactive),3.34%
Cc1ccccc1CC1(CO)CCCN(Cc2ccc3c(c2)OCCO3)C1 (stereo not drawn),-4.77% (inactive),1.77%
CN(C)C(=O)c1nc2ccc(Cl)cn2c1CN1CCN(c2ncccn2)CC1,-14.1% (inactive),-9.73%
CC(=O)C1=C(O)C(=O)N(c2cccnc2)C1c1ccc([N+](=O)[O-])cc1 (stereo not drawn),2.65% (inactive),-8.89%
Cn1nnnc1NCc1ccc(Cl)c(Cl)c1,-2% (inactive),14.5%
COc1ccnc(Oc2ccccc2)c1-c1ncn[nH]1,3.65% (inactive),2.35%
